PvdQ acylase = P. aeruginosa PvdQ acylase inhibitors, primary screen, biochemical, fluorescence, plate reader and imaging, single point; PvdQ acylase [Pseudomonas aeruginosa LESB58]; purified PvdQ acylase; inhibition, % at 10 µM; actives 0.063% (n = 340,000); in the data active means inhibition above about 30%, passing the limit was not always enough;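 further: 0% = vehicle neutral wells and 100% = reference inhibitor wells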
Ecoli rRNA inh = reduced GFP signal of wild-type E. coli, primary screen, bacterial rRNA inhibitor project, GFP/RFP fluorescence, OD600, single point; AID 720706, 2013; GFP signal change (wild-type ribosome), % (no concentration beside the values); E. coli WT GFP vs humanized-ribosome RFP mutants, 24 h; active compounds read low; DMSO median 0, no signal -100; actives 1.6% (n = 350,000);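 active means significant combined selectivity score with lowered wild-type GFP, culture density cut under 30%, mutant RFP and density less affected; inactive means any of these conditions unmet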
ARNT-TACC3 inh = disruptors of ARNT/TACC3 protein interaction, primary screen, biochemical, AlphaScreen, single concentration | inhibition, % at 9.99 µM | AlphaScreen His-ARNT PAS-B/GST-TACC3 binding, luminescence; TACC3 fragment carries E629A point mutation | actives 0.66% (n = 390,000);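 active means mean inhibition of replicates at least 50% and at least half of replicates each reaching 50%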;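 further: 0% = complete ARNT plus TACC3 wells and 100% = ARNT alone without TACC3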
CFTR F508del cor = F508del CFTR correction, initial screen, CFBE line, single point; CFBE cells, YFP halide quenching; stimulated with forskolin plus potentiator P3; % fluorescence drop versus neutral controls; activity (quench increase), % at 7.58 µM; actives 0.36% (n = 350,000);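 active means mean added fluorescence quench of at least 8% versus neutral control, with both replicates also reaching 8%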;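 further: cells transiently co-express mutant CFTR-F508del with the halide-sensitive YFP; corrector assay measuring rescue of mutant channel to the surface after 24 h compound exposure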
ERAP1 inh = human ERAP1 aminopeptidase inhibitors, primary screen, biochemical, single point, plate reader | Endoplasmic reticulum aminopeptidase 1 (Homo sapiens), Q9NZ08 | recombinant ERAP1, Leu-AMC fluorescence, 60 min | inhibition, % at 10.7 µM | actives 0.15% (n = 340,000) | AID 652197, 2013;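 active means mean replicate inhibition of at least 30%, or all replicates individually reaching that 30% level; inactive means mean below 30% and not every replicate reaching it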;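 further: 0% = neutral control wells and 100% = L-leucinethiol positive control wells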
Target sequence (Q9NZ08 whole entry, looked up): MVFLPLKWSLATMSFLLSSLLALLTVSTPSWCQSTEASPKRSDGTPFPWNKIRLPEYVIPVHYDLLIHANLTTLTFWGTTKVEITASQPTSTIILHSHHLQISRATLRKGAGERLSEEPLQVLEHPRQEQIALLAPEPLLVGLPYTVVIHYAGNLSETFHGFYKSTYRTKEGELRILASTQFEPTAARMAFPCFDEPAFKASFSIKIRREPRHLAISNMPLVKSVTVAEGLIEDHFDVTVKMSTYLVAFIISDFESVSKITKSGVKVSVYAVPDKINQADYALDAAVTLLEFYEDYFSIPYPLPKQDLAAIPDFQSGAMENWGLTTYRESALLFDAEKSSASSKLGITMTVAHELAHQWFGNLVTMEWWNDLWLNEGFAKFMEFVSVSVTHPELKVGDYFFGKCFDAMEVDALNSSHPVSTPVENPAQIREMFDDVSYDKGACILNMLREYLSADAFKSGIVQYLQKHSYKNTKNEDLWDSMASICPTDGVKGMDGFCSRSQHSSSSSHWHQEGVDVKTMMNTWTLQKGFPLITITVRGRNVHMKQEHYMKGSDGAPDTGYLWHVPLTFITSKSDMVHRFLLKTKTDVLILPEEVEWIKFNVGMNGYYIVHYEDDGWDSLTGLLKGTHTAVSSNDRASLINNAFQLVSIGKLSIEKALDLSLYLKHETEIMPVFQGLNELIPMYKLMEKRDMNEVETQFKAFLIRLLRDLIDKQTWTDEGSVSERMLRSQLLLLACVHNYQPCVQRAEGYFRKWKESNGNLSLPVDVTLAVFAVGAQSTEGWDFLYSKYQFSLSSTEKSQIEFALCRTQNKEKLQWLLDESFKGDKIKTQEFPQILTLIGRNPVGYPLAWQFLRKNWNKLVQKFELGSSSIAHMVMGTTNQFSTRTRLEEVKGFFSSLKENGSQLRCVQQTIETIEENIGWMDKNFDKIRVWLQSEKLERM
* = called active by the depositor; . = no result shown. This is a sample that favours compounds with a hit; in the whole collection about 2.1% have one here.

SMILES	PvdQ acylase	Ecoli rRNA inh	ARNT-TACC3 inh	CFTR F508del cor	ERAP1 inh
Cc1cc(NCc2ccccn2)n2ncc(-c3ccc(Cl)cc3)c2n1	-8	16	4	0	.
NC1=NN=C(N2N=C(c3ccc(Br)cc3)CC2(O)C(F)(F)F)n2ncnc2C1 (stereo not given)	7	19	0	2	-1
O=C(Nc1ccc(S(=O)(=O)N2CCOCC2)cc1)c1cc(-c2cc(Cl)ccc2O)n[nH]1	-12	-38*	-86	1	2
CNC(=S)N1N=C(c2cccs2)CC1c1ccc(OC)cc1 (stereo not given)	-22	-21*	-8	.	0
Cc1nn2c(SCC(=O)c3cccs3)cc(C(C)(C)C)nc2c1-c1ccccc1	6	-30*	15	.	7
Cc1ccc(N2C(=O)[C@@H]3[C@H](C2=O)C2c4ccccc4C=CN2[C@@H]3C(=O)c2ccco2)c(C)c1 (stereo not given in full)	10	.	45*	.	.
O=C(C[C@@H]1CC[C@H]2[C@@H](COC[C@@H](O)CN2CCc2ccccc2)O1)NCc1ccccc1	.	-2	1	-1	-3
CN(C)Cc1c(C(C)(C)O)[nH]c2cc(F)ccc12	.	7	.	1	3
COc1ccc(C)cc1S(=O)(=O)N(C)CC(=O)NC1CCCCC1	-2	.	-6	.	.
CCN1CCN(c2c(Cl)cccc2NC(=O)c2ccc([N+](=O)[O-])o2)CC1	-7	-17*	-3	0	-1
CC(NC(=O)COC(=O)c1ccc([N+](=O)[O-])s1)c1ccccc1 (stereo not given)	10	.	10	.	.
CCCC(=O)NC(c1ccc(OC)cc1)c1c(O)ccc2ccccc12 (stereo not given)	-15	-27*	-3	0	0
O=C(c1ccccc1)N1CC[C@@H]2[C@H]1c1cc(C#Cc3ccccc3F)ccc1N[C@@H]2CO	.	-7	-6	0	2
CCOc1ccc(NC(=O)c2ccccn2)cc1	37*	11	1	-1	-2
COC(=O)c1ccc(CSc2ccc3nnc(-c4ccccn4)n3n2)o1	-7	-7	58*	-1	.
O=C(C[C@@H]1C[C@@H]2c3cc(NC(=O)NC4CCCCC4)ccc3O[C@@H]2[C@H](CO)O1)NC1CCCC1	.	0	.	.	.
CCOC(=O)c1ccccc1NC(=O)COC(=O)CN1C(=O)NC2(CCCC2)C1=O	-1	-32*	.	-2	-4
Cc1ccc(NC(=O)c2ncn[nH]2)cc1	-14	17	-4	-1	-2
CN(C)c1ccc(C=C2C(=O)OC(C)(C)OC2=O)cc1	-7	25	-13	2	-3
C#CCSc1nnc(-c2cccc3ccccc23)o1	16	.	36	.	.
C[C@H](CO)N1C[C@H](C)[C@H](CN(C)Cc2ccc(F)cc2)Oc2cc(C#Cc3ccccn3)ccc2S1(=O)=O	.	-2	-11	3	2
O=C(N/N=C/c1ccco1)c1cc(-c2ccc3ccccc3c2)n[nH]1	8	.	7	.	.
O=C(C[C@H]1C[C@H]2c3cc(NC(=O)C4CCC4)ccc3O[C@H]2[C@@H](CO)O1)NCc1cccc(F)c1	.	-1	3	0	-4
CC1CCCN(Cc2c(C(=O)N3CCc4ccccc4C3)nc3ccc(Cl)cn23)C1 (stereo not given)	0	-25*	4	3	0
Cc1ccccc1N1C(=O)C(Cc2ccc(F)cc2)S/C1=C(\C#N)C(N)=O (stereo not given)	.	-31*	.	-1	-2
SMILES	PvdQ acylase	Ecoli rRNA inh	ARNT-TACC3 inh	CFTR F508del cor	ERAP1 inh
N#Cc1cc([N+](=O)[O-])ccc1N1CCN(c2ccccc2O)CC1	-12	-24*	2	2	5
Cc1ccc(N2C(=O)c3cccc4c([N+](=O)[O-])ccc(c34)C2=O)c2cccnc12	-7	6	0	25*	0
CO[C@H]1CN(C)C(=O)c2ccc(NC(C)=O)cc2OC[C@@H](C)N(Cc2nccs2)C[C@H]1C	.	2	-2	-3	0
CC1=NN(C(N)=S)C(=O)C1N=Nc1ccccc1O (stereo not given)	8	-26	76*	0	3
CCOC(=O)CC(=O)CSc1nc2c(sc(=S)n2-c2ccc(OCC)cc2)c(=O)[nH]1	-2	-28*	0	0	5
COc1ccc(C(=O)Nc2c(O)ccc3ccccc23)cc1	-10	3	3	-3	.
CCN(CC)c1ccc(/C=C(/C#N)c2nc3ccc(C)cc3[nH]2)c(OC(C)C)c1	1	12	5	17*	1
C[C@@H]1CN([C@@H](C)CO)S(=O)(=O)c2ccc(-c3cccc(C#N)c3)cc2O[C@@H]1CN(C)C(=O)Nc1cc(F)ccc1F	.	0	-2	0	1
CC1Cc2ccccc2N1C(=O)c1ccc(N2CCCC2)c([N+](=O)[O-])c1 (stereo not given)	8	-33	.	-4	-1
CC1(C)Cc2ccccc2-c2nnc(SCc3ccccc3)n21	-14	-36	3	4	-6
COc1ccc(Cl)cc1NC(=O)CN(C)C(=O)c1sccc1-c1ccccc1	-11	-33*	-6	1	-1
O=C(/C=C/c1ccco1)NC(=S)Nc1ccc(C(=O)O)cc1	-9	3	9	1	2
COc1ccc(-c2nc(CN3CCC(C(=O)NC4CCCC4)CC3)c(C)o2)cc1OC	-5	6	-1	4	0
COc1cc(C(=O)O)nc2ccccc12	9	.	58*	.	.
NC1C=CC=C(C(=O)O)C1 (stereo not given)	-4	.	0	-3	-2
Cc1noc(C)c1S(=O)(=O)Nc1ccc2c(c1)C(=O)N([C@H](C)CO)C[C@H](C)[C@@H](CN(C)Cc1ccc3c(c1)OCO3)OCCCC[C@@H](C)O2	.	1	16	0	3
Cc1cc2ccccc2nc1-c1ccccc1F	-9	-16*	0	1	1
CCC1C/C(=C\c2cc(OC)c(OC)cc2OC)C(=O)/C(=C/c2cc(OC)c(OC)cc2OC)C1 (stereo not given)	11	.	4	.	.
O=C(COC(=O)c1ccccn1)c1cccc(Br)c1	2	20	50*	1	-1
Cc1ccc(S(=O)(=O)NNC(=O)Nc2cccc(F)c2)c(C)c1	6	3	-3	2	-4
CCOC(=O)c1sc(=S)n(C)c1NC(=O)c1ccc(OC)cc1	2	-21*	2	-1	3
CC(C#N)Sc1nc2ccccc2c(=O)n1-c1ccccc1 (stereo not given)	6	-22*	4	3	-1

Screening data deposited in PubChem BioAssay by Broad Institute.
